# Results: PubChem BioAssay (Tox21)
# Results filed as inconclusive are left out. Where a call stands in place of a potency, no number is given. Activity calls are given as the source filed them. The call rests on the fitted dose curve; in most records, active means well fitted cell-killing curve with a large enough effect in the repeat runs; inconclusive means weak or mixed curves; inactive means no such curve, though single readings can be large or run the other way.
# Assay: qHTS assay to identify small molecule antagonists of the androgen receptor (AR) signaling pathway - cell viability counter screen (AID 743033; further: nearly all actives have a fitted effect of over 45% in size)
# Details: AR-bla HEK293 viability, CellTiter-Glo luminescence, 16 h; series mostly up to 58.5 µM
# Potency means the concentration at half of the fitted maximal effect.
row,SMILES,Potency
1,CNc1ccc(O)cc1,38.8 µM (active)
2,CCCCCCCCCCCC[N+](C)(C)CCCCCCCCCCCC,19.5 µM (active)
3,CC(=O)S[C@@H]1CC2=CC(=O)CC[C@]2(C)[C@H]2CC[C@@]3(C)[C@@H](CC[C@@]34CCC(=O)O4)[C@H]12,inactive
4,O=C(OC[C@H]1O[C@@H](OC(=O)c2cc(O)c(O)c(OC(=O)c3cc(O)c(O)c(O)c3)c2)[C@H](OC(=O)c2cc(O)c(O)c(OC(=O)c3cc(O)c(O)c(O)c3)c2)[C@@H](OC(=O)c2cc(O)c(O)c(OC(=O)c3cc(O)c(O)c(O)c3)c2)[C@@H]1OC(=O)c1cc(O)c(O)c(OC(=O)c2cc(O)c(O)c(O)c2)c1)c1cc(O)c(O)c(OC(=O)c2cc(O)c(O)c(O)c2)c1,19 µM (active)
5,CO[Si](CCCNc1ccccc1)(OC)OC,inactive
6,S=c1[nH]c2ccccc2s1,inactive
7,Cc1cccc(S(=O)(=O)O)c1C,inactive
8,O=[N+]([O-])c1cc([N+](=O)[O-])c2ccc(S(=O)(=O)O)cc2c1O,inactive
9,CCOC(=O)O[C@H](C)OC(=O)c1ccc2c(c1)cc(C(=O)NC1CCN(C(C)C)CC1)n2Cc1cc(-c2ccc(Cl)s2)on1,7.25 µM (active)
10,CCCCCCCCCCCCCCCC[N+](C)(C)CCN(Cc1ccc(OC)cc1)c1ncccn1,inactive
11,O=C(Oc1cccc2cccnc12)c1ccccc1,7.56 µM (active)
12,OCCN(CCO)c1nc(N2CCCCC2)c2nc(N(CCO)CCO)nc(N3CCCCC3)c2n1,inactive
13,CSc1cnc(C)cn1,inactive
14,CCC(N)(CO)CO,inactive
15,CCCC1O[C@@H]2C[C@H]3[C@@H]4CCC5=CC(=O)C=C[C@]5(C)[C@H]4[C@@H](O)C[C@]3(C)[C@]2(C(=O)CO)O1 (stereo partly drawn),inactive
16,Clc1ccccc1C(c1ccccc1)(c1ccccc1)n1ccnc1,54.9 µM (active)
17,C1CCCC1,inactive
18,Cc1c(C)c2c(c(C)c1OC(=O)CCC(=O)O)CC[C@@](C)(CCC[C@H](C)CCC[C@H](C)CCCC(C)C)O2,inactive
19,O=[N+]([O-])c1cc(Cl)c(Cl)c(Cl)c1Cl,inactive

row,SMILES,Potency
1,CC(NN)c1ccccc1 (stereo not drawn),inactive
2,CCCCCCCCNC(C)C(O)c1ccc(SC(C)C)cc1 (stereo not drawn),21.3 µM (active)
3,Oc1cccc2cc3cccc(O)c3c(O)c12,inactive
4,COc1ccc(C(=O)/C(Br)=C\C(=O)O)cc1,inactive
5,CC(C)c1ccc2c(c1)CC[C@H]1[C@](C)(CN)CCC[C@]21C,21.9 µM (active)
6,C[C@H](CCC(=O)O)[C@H]1CC[C@H]2[C@@H]3CC[C@@H]4C[C@H](O)CC[C@]4(C)[C@H]3CC[C@]12C,inactive
7,On1ccccc1=S,0.385 µM (active)
8,Cc1cc(C2CCCCC2)n(O)c(=O)c1,inactive
9,COc1cc(/C=C/C(=O)O[C@H]2CC[C@]34C[C@]35CC[C@]3(C)[C@@H]([C@H](C)CCC=C(C)C)CC[C@@]3(C)[C@@H]5CC[C@H]4C2(C)C)ccc1O,inactive
10,Cc1ccc(-n2nc(C(C)(C)C)cc2NC(=O)Nc2ccc(OCCN3CCOCC3)c3ccccc23)cc1,inactive
11,CCOC(=O)/C=C(C)/C=C/C=C(C)/C=C/c1c(C)cc(OC)c(C)c1C,inactive
12,COc1cccc(N)c1,inactive
13,Cn1cc(C(=O)[C@@H]2CCc3nc[nH]c3C2)c2ccccc21,inactive
14,O=C(OCC(COC(=O)c1ccccc1)(COC(=O)c1ccccc1)COC(=O)c1ccccc1)c1ccccc1,inactive
15,CN(C)c1ccc(SC#N)cc1,inactive
16,CC(=O)OCC(C)OC(C)=O (stereo not drawn),inactive
17,CCc1cc(SCc2sc(-c3ccc(C(F)(F)F)cc3)nc2CN2CCN(c3ccc(OC)cc3)CC2)ccc1OCC(=O)O,5.49 µM (active)
18,C=CC(=O)OCCn1c(=O)n(CCOC(=O)C=C)c(=O)n(CCOC(=O)C=C)c1=O,15.5 µM (active)
19,CCCCCCCCCCCCCCCS(=O)(=O)Oc1ccccc1,inactive
